# Test results reported in PubChem BioAssay (NCI).
# Several values for one entry are separate records, joined by “and”; a condition that tells them apart may be missing. Equal entries are not always repeated. This is part of a sample that, as a whole, favours compounds with a hit. Of some 83,000 tested, about 20% had one in any assay.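 Each cell line was grown in a 96-well plate and treated with one concentration of compound for 48 hours. Values below 10 were considered active.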 A number with no mark means an inactive call. Activity calls are given as the source filed them.
# Legend:
# Assay in all cases: NCI-60 one-dose screen, 48 h (100 = growth as untreated, 0 = no growth, -100 = all killed)
# [1] = system: T-47D breast
# [2] = system: BT-549 breast
# [3] = system: MDA-MB-435 melanoma
# [4] = system: SW-620 colon; conditions: 10 µM unless noted
# [5] = system: MCF7 breast
# [6] = system: HCT-116 colon
# [7] = system: HCC-2998 colon
# [8] = system: KM12 colon; conditions: 10 µM unless noted
compound,measurement,setting,value
COc1cc(/C=C/C(C)=O)ccc1O,growth,[1]; 10 µM unless noted,97.2% and 106%
same,growth,[2]; 10 µM unless noted,104%
same,growth,[3]; 10 µM unless noted,101% and 106%
same,growth,[4],104% and 110%
same,growth,[5]; 10 µM,96.8% and 98.8%
same,growth,[6]; 10 µM unless noted,104% and 103%
same,growth,[7]; 10 µM unless noted,102% and 104%
O=C(O)c1ccc2c3c(ncnc13)-c1ccccc1C2=O,growth,[1]; 10 µM unless noted,101%
same,growth,[2]; 10 µM unless noted,33.8%
same,growth,[3]; 10 µM unless noted,-60% (active)
same,growth,[4],87.7%
same,growth,[5]; 10 µM,50.9%
same,growth,[6]; 10 µM unless noted,91.2%
same,growth,[7]; 10 µM unless noted,-58.5% (active)
CCOc1ccc(-c2nc3ccc(-c4nc5ccc(N6CCN(C)CC6)cc5[nH]4)cc3[nH]2)cc1,growth,[1]; 10 µM unless noted,-69.4% (active)
same,growth,[2]; 10 µM unless noted,-96.6% (active)
same,growth,[3]; 10 µM unless noted,-96% (active)
same,growth,[4],-85.5% (active)
same,growth,[5]; 10 µM,-90.3% (active)
same,growth,[6]; 10 µM unless noted,-77.6% (active)
same,growth,[7]; 10 µM unless noted,-95.3% (active)
same,growth,[8],-100% (active)
O=C(Nc1c(Cl)cccc1Cl)Oc1cccc2cccnc12,growth,[1]; 10 µM,30.2%
same,growth,[1]; 100 µM,7.28% (active)
same,growth,[2]; 10 µM,78.5%
same,growth,[2]; 100 µM,23.5%
same,growth,[3]; 10 µM,53.6%
same,growth,[3]; 100 µM,23.8%
same,growth,[5]; 10 µM,3.58% (active)
same,growth,[5]; 100 µM,-1.84% (active)
same,growth,[6]; 10 µM,14.3%
same,growth,[6]; 100 µM,8.1% (active)
same,growth,[7]; 10 µM,93.4%
same,growth,[7]; 100 µM,42.2%
CN(C)C(=O)c1ccc(SC(=S)NCc2ccccc2)cc1,growth,[1]; 10 µM,90%
same,growth,[1]; 100 µM,13.4%
same,growth,[2]; 10 µM,114%
same,growth,[2]; 100 µM,-79.3% (active)
same,growth,[5]; 10 µM,67.3%
same,growth,[5]; 100 µM,-7.59% (active)
same,growth,[6]; 10 µM,100%
same,growth,[6]; 100 µM,-26.2% (active)
same,growth,[7]; 10 µM,104%
same,growth,[7]; 100 µM,-78.3% (active)
O=C(CC1(O)C(=O)Nc2c(Cl)ccc(Cl)c21)c1ccc(Cl)cc1Cl (stereo unspecified),growth,[1]; 10 µM unless noted,75.5%
same,growth,[2]; 10 µM unless noted,90.2%
same,growth,[3]; 10 µM unless noted,91.6%
same,growth,[4],105%
same,growth,[5]; 10 µM,91.6%
same,growth,[6]; 10 µM unless noted,89.9%
same,growth,[7]; 10 µM unless noted,110%
